Measurements: PubChem BioAssay (NCI)
The panel holds about 79,000 compounds, 15% with a hit somewhere; the sample as a whole holds those more often. Rule as the data show it: active = growth inhibition above about 70%; inactive = the rest.

Assays:
[1] = NCI Yeast Anticancer Drug Screen. Data for the rad50 strain (AID 155);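 also: 0% = growth of vehicle-only cultures of the same strain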; details: S. cerevisiae rad50 strain growth inhibition; at 50.0 µM; active compounds read high
Outline: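 DNA repair mutant yeast, compound exposure, growth read-out; inhibition is taken relative to vehicle.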

[2] = NCI Yeast Anticancer Drug Screen. Data for the mec2-1 strain (AID 157); details: S. cerevisiae mec2-1 strain, at 50.0 µM, active compounds read high
Outline: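 Strain: mec2-1 (DNA repair/cell cycle alteration). Compound exposure, then growth measured; inhibition expressed relative to vehicle.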

[3] = NCI Yeast Anticancer Drug Screen. Data for the sgs1 mgt1 strain (AID 161);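 also: 0% = growth of cultures given vehicle only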; details: S. cerevisiae sgs1 mgt1 strain, at 50.0 µM, active compounds read high
Outline: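 Mutant yeast exposed to compound; growth scored against vehicle-only wells.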

[4] = NCI Yeast Anticancer Drug Screen. Data for the cln2 rad14 strain (AID 165);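 also: 0% = growth equal to vehicle treated cultures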; details: S. cerevisiae cln2 rad14 strain, at 50.0 µM, active compounds read high
Outline: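 Compounds are applied to the cln2 rad14 yeast strain, and growth is then compared with that of vehicle-treated cultures to give inhibition.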

[5] = NCI Yeast Anticancer Drug Screen. Data for the bub3 strain (AID 167); details: S. cerevisiae bub3 mutant strain, at 50.0 µM, active compounds read high
Outline: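 In this screen, a yeast mutant lacking normal mitotic checkpoint function is challenged with compound. Relative growth versus vehicle gives the inhibition value.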

[6] = NCI Yeast Anticancer Drug Screen. Data for the mlh1 rad18 strain (AID 175); details: S. cerevisiae mlh1 rad18 strain growth inhibition; at 50.0 µM; active compounds read high
Outline: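 Read-out is yeast growth inhibition, calculated against vehicle-only controls. The compound was applied to a strain engineered with DNA damage repair alterations.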

Measured: growth inhibition

O=C(O)C(c1ccccc1)S(=O)(=O)c1ccccc1 (stereo not given)
inactive: [1] 3.55% | [2] -7% | [3] 8.85% | [4] -16.7% | [5] -11.5% | [6] 5.95%

COC(=O)/C=C/CCCC1CCCCC1
inactive: [1] -7.8% | [2] -3.85% | [3] 4.9% | [4] 0.45% | [5] -14.9% | [6] -13.9%

CC(CC(C)(C)C)C(=O)NC(N)=O (stereo not given)
inactive: [1] 29.3% | [2] -4.05% | [3] -7.95% | [4] -0.6% | [5] 8.65% | [6] 7.6%

CC(=O)NC1c2ccccc2C(C)(C)C12CCC1(CC2)OCCO1 (stereo not given)
inactive: [1] -33.5% | [2] -17.1% | [3] -4.8% | [4] 0.05% | [5] -3.8% | [6] -40.8%

CCOC(=O)/C(=C\n1c(=S)[nH]c2cc(C)ccc21)C(=O)c1ccccc1
inactive: [1] -41.2% | [2] -60.5% | [3] -18.8% | [4] 10.8% | [5] -14.2% | [6] -13.5%

CCSc1[nH]c(NC(=NC(C)C)NC(=O)c2ccccc2)c(C(N)=O)c1C(N)=O
inactive: [1] 2.75% | [2] 1.35% | [3] 0.8% | [4] 9.3% | [5] -4.75% | [6] 18.6%

N=C(N)SCC(O)C(O)CSC(=N)N (stereo not given)
inactive: [1] 0.3% | [2] 4.4% | [3] -0.95% | [4] -30.1% | [5] -6.45% | [6] -1.5%

CC(C)NCC(C)(C)[N+](=O)[O-]
inactive: [1] 5.05% | [2] -8.55% | [3] 3.65% | [4] -4.1% | [5] 3.3% | [6] -0.95%

Oc1ccccc1/C=N/c1nc(-c2ccccc2)cs1.[Co].[O-]c1ccccc1/C=N/c1nc(-c2ccccc2)cs1
inactive: [1] 19.2% | [2] 5.9% | [3] 9.8% | [4] 22.4% | [5] 5.35% | [6] 21.2%

O=C(Nc1ccc(C(F)(F)F)cc1[N+](=O)[O-])C(=O)C1NC(=S)NC1=O (stereo not given)
inactive: [1] 30.6% | [2] 12.1% | [3] 24.9% | [4] 25.4% | [5] 7.35% | [6] 27.6%

C[N+]1(C)CCC(O)CC1
inactive: [1] -5.5% | [2] 7.2% | [3] -3.1% | [4] -13.4% | [5] 14.9% | [6] 1%

CN/N=C(\C(=O)Nc1ccc(C)c(C)c1)C(C(=O)OC)c1nc2ccc([N+](=O)[O-])cc2[nH]c1=O (stereo not given)
inactive: [1] -42.9% | [2] 2.7% | [3] -19.1% | [4] 19.3% | [5] -1.25% | [6] -18.2%

CCOC(=O)C(=O)C1CCCC1=O (stereo not given)
inactive: [1] -6.9% | [2] -6.65% | [3] 2.25% | [4] -0.7% | [5] 1.7% | [6] -0.6%

NC1Nc2ccccc2NC1=O (stereo not given)
inactive: [1] 4.85% | [2] 10.2% | [3] 3.4% | [4] -3.15% | [5] 6.4% | [6] 0.05%

CCOC(=O)c1c(/N=C/c2ccc3c(c2)OCO3)sc2c1CCCC2
inactive: [1] 7.7% | [2] -23.3% | [3] 17.8% | [4] 11.8% | [5] 11.3% | [6] 3.2%

NC(=O)c1csc(CCCCCCc2nc(C(N)=O)cs2)n1
inactive: [1] -13.8% | [2] -15.5% | [3] -5% | [4] 8.75% | [5] -21.2% | [6] -21.1%

CCOC(=O)/C(=C/c1cn(C(C)=O)c2ccccc12)P(C)(=O)OCC (stereo not given)
inactive: [1] 33.2% | [2] 52.5% | [3] 55.5% | [4] 40% | [5] 53.5% | [6] 22.2%

COC(=O)CCC1(CCC(=O)OC)CCCCCCC(CCC(=O)OC)(CCC(=O)OC)C(=O)C1=O
inactive: [1] -11.6% | [2] -0.5% | [3] -1.25% | [4] -2.45% | [5] 5.25% | [6] 19.8%

O=[N+]([O-])c1ccccc1SSc1ccccc1[N+](=O)[O-]
inactive: [1] -20.4% | [2] -15.6% | [3] -36.5% | [4] -1.85% | [5] -46.4% | [6] -18.6%

[O-][n+]1c(/C=C/c2cccc3ccccc23)cccc1/C=C/c1cccc2ccccc12
inactive: [1] -8.6% | [2] 1% | [3] 42.8% | [4] 6.55% | [5] 29.4% | [6] 40.8%

Cc1cccc2c(/C=C/c3ccc(N(C)C)cc3)ccnc12
inactive: [1] -11.6% | [2] -8% | [3] -3.95% | [4] -22.2% | [5] 2.85% | [6] -11.4%

CC(C)CCCCC(C)(C)OC(=O)NC(N)=O
inactive: [1] 7.25% | [2] 2% | [3] 12.2% | [4] 17.1% | [5] -17.6% | [6] 9.85%

COC(=O)Oc1ccc(Cl)cc1Cl
inactive: [1] -18.1% | [2] -6.05% | [3] 15.9% | [4] -77.4% | [5] -8.25% | [6] 5.7%

COC(=O)C1CCc2c(ccc3cc(OC)ccc23)C1(C)C(=O)OC (stereo not given)
inactive: [1] -14.5% | [2] -7.65% | [3] -7.4% | [4] -40.1% | [5] -2.2% | [6] -10.2%

NC(=O)c1csc(C2OC(CO)CC2O)n1 (stereo not given)
inactive: [1] 4.55% | [2] -2.95% | [3] -2.45% | [4] -6% | [5] 0.2% | [6] -2.1%

O=C1C=CC(=O)c2c1c1c(c3c2C2c4ccccc4C3c3ccccc32)C2c3ccccc3C1c1ccccc12
inactive: [1] -13.5% | [2] -16.1% | [3] 19.9% | [4] -8.25% | [5] -5.75% | [6] 12.7%

C=CCNC(=O)C1C2C=CC(C2)C1C(=O)NCC=C (stereo not given)
inactive: [1] 4.95% | [2] -4.8% | [3] -21.9% | [4] -4.85% | [5] -7.95% | [6] 24.8%

O=S1(=O)C=CC(N/N=C/c2cc(Cl)cc(Cl)c2)=C1
inactive: [1] 37.7% | [2] 9.3% | [3] 20.5% | [4] -38.2% | [5] 26.9% | [6] 26.6%

NC(CSC(c1ccccc1)(c1ccccc1)c1ccc(C(=O)O)cc1)C(=O)O (stereo not given)
inactive: [1] 54.2% | [2] -4.1% | [3] 18.5% | [4] 15.5% | [5] 2.2% | [6] 9.85%

COc1ccc(N=C2c3cc([N+](=O)[O-])ccc3-c3c2cccc3[N+](=O)[O-])cc1
inactive: [1] -5.25% | [2] -8.25% | [3] -4.1% | [4] -20.6% | [5] 3.45% | [6] -7.2%

CCOC(=O)c1cnc2nc[nH]n2c1=O
inactive: [1] -52.8% | [2] -54.5% | [3] -11.2% | [4] 11.6% | [5] -67% | [6] -36.5%

CC1CC(=O)Oc2cc(O)c(O)cc21 (stereo not given)
inactive: [1] 11.8% | [2] 7.9% | [3] 7.3% | [4] 4.4% | [5] 14.9% | [6] 16.9%

CC(=O)OC1C(O[C@H]2CC[C@]34O[C@]35CC[C@]3(C)C(C6(C)CC[C@@H](C(C)(C)O)O6)[C@@H](O)CC3(C)[C@@H]5CC(OC3OC(CO)C(O)C(O)C3O)C4C2(C)C)OCC(O)C1O (stereo not given in full)
inactive: [1] -8.4% | [2] -21.6% | [3] 2.7% | [4] 1.85% | [5] 0.7% | [6] 6.35%

NC(=O)c1cc2ccccc2[n+](Cc2ccc(F)cc2)c1
inactive: [1] -0.2% | [2] 0.4% | [3] 6.45% | [4] -49.1% | [5] 4.9% | [6] -6.95%

CC1=C2CC/C(C)=C/CCC3(C)OC3CC/C(C)=C/C2OC1=O (stereo not given)
inactive: [1] -8.7% | [2] -21.9% | [3] 13.3% | [4] 15.6% | [5] 5.25% | [6] -20.1%

C#Cc1cccc(N=Cc2cc(Cl)cc(C)c2O)c1
inactive: [1] 16.1% | [2] 10.8% | [3] 36.5% | [4] 10.1% | [5] 37.7% | [6] 33.7%

Cc1ccccc1N=C(N)Nc1ccccc1C
inactive: [1] -25.5% | [2] -29.9% | [3] -44.3% | [4] 5.7% | [5] -38.7% | [6] -52.4%

COc1cc(OC)c(/C=C2\N=C(C)N(Nc3nnc(NN4C(=O)/C(=C/c5c(OC)cc(OC)cc5OC)N=C4C)c4ccccc34)C2=O)c(OC)c1
inactive: [1] -0.15% | [2] -2.25% | [3] -12.8% | [4] -2.5% | [5] -2.7% | [6] 8.15%

Cc1ccc(CS(=O)(=O)c2ccc(C)cc2)cc1
inactive: [1] -3.3% | [2] -0.45% | [3] -4.2% | [4] -36.8% | [5] -22.9% | [6] -2.35%

Cc1cc2c(c3ccccc13)C(O)c1ccccc1-2 (stereo not given)
inactive: [1] -7.85% | [2] 5.95% | [3] 1.5% | [4] -15.4% | [5] 3.85% | [6] -9.25%
